From PubChem BioAssay come the findings set out here.

What is called inhibition is the change of the read-out against control, counted positive when it falls.

Experiment [1] can be described thus: Brca1-Bard1 BiLC signal decrease – luminescence, single concentration, counter-screen for Mdm2/MdmX interaction inhibitor project, confirmation (AID 504668). Particulars: Brca1/Bard1 bimolecular luciferase complementation counterscreen, at 8 µM, stronger effect = higher value. A general note: Counterscreens check selectivity or assay interference.
A short description of experiment [2]: NFkB reporter suppression in cystic fibrosis bronchial cells – cell-based, uHTS hits, panel, cytotoxicity readout, dose response (AID 624344). As to conditions: CF bronchial epithelial cells, PAF-induced NFkB reporter inhibition, with PAF, run 1; at 79 µM (top of the series) unless noted.
Experiment in experiment [3]: as above
As to conditions: CF bronchial epithelial cells, PAF-induced NFkB reporter inhibition, with PAF, run 2; at 79 µM (top of the series) unless noted.

For experiment [4], the target named is Tumor necrosis factor receptor superfamily member 10B (Homo sapiens) (UniProt O14763). Briefly: viability loss of caspase-8 NB7 cells with TRAIL – with/without TRAIL, luminescence panel, confirmation (AID 651596; in the data active means activity above about 50%). As to conditions: NB7 neuroblastoma + caspase-8, TRAIL sensitization, NB7 Caspase-8, with TRAIL, mean of runs, at 10 µM, stronger effect = higher value.
Experiment in experiment [5]: as above
As to conditions: NB7 neuroblastoma + caspase-8, without TRAIL, NB7 Caspase-8, without TRAIL, mean of runs, at 10 µM.

Each structure is given as a SMILES string. The source made the active and inactive calls. Unless noted, how the calls were made is not given here.

Chain of Tumor necrosis factor receptor superfamily member 10B (Homo sapiens) (O14763 whole entry, looked up): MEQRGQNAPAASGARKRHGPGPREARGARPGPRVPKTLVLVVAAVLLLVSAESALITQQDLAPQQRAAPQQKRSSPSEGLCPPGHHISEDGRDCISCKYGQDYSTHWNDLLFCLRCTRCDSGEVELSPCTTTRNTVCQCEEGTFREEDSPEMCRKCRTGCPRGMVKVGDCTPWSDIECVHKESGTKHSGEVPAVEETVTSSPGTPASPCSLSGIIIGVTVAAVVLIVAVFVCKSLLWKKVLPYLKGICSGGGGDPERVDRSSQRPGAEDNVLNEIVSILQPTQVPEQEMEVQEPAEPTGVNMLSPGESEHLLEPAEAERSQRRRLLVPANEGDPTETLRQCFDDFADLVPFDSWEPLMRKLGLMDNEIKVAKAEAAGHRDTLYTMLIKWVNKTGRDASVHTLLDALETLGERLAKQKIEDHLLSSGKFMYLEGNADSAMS

Regarding `Cn1nnnc1Sc1ncnc2scc(-c3ccc[nH]3)c12`, the inhibition is 29.2% (active) in experiment [1], 66.8% in experiment [2] and 61.6% in experiment [3].

On to `O=[N+]([O-])c1ccc2ncnc(N3CCN(Cc4ccc5c(c4)OCO5)CC3)c2c1`, for which the inhibition was 24.3% (active) in experiment [1], 112% in experiment [2] and 91.3% in experiment [3].

Consider `CC(C)c1nc(NCCO)c(C#N)c2c1CCCC2`, for which the results for the inhibition in experiment [1], in experiment [2] and in experiment [3] were 35% (active), 112% and 103%, respectively.

`Cc1ccc(NC(=O)Nc2nnc(-c3ccncc3)s2)cc1C`: the inhibition in experiment [1] was 23.3% (active); in experiment [2] it was 102%; in experiment [3], 114%.

Regarding `Cn1c(Oc2ccc(Cl)cc2)c(C=O)c2ccccc21`, the inhibition was 34.4% (active) in experiment [1], 104% in experiment [2] and 109% in experiment [3].

In the case of `NC(=O)N/N=C/c1c(Sc2nnnn2-c2ccccc2)nc2ccccn2c1=O`, the inhibition was 23.4% (active) in experiment [1], 103% in experiment [2] and 105% in experiment [3].

For `Cc1c(C=O)c(C=O)c(C)n1Cc1ccccc1`, the inhibition in experiment [1] was 30.8% (active); in experiment [2] it was 118%; in experiment [3], 103%.

`OCCCNc1ncnc2scc(-c3ccc(Cl)cc3)c12`: the inhibition in experiment [1] is 33.2% (active); in experiment [2], 115%; in experiment [3], 103%.

As for `COc1ccc2[nH]c3c(c2c1)CCNC3=O`, the inhibition in experiment [1] is 34.4% (active); in experiment [2], 103%; in experiment [3] it was 103%.

Turning to `O=C(Nc1nc2ccc(F)cc2s1)C1CCN(S(=O)(=O)c2cc([N+](=O)[O-])ccc2Cl)CC1`, the inhibition was 25.5% (active) in experiment [1], 105% in experiment [2] and 112% in experiment [3].

Regarding `COc1ccc(Cc2nnc(SCc3ccc([N+](=O)[O-])cc3)o2)cc1`, the values for the inhibition in experiment [1], in experiment [2] and in experiment [3] were 28.9% (active), 113% and 97.4%, respectively.

Take `COc1cccc(NC(=O)Nc2nnc(CC(=O)NCc3ccccc3)s2)c1`: the inhibition in experiment [1] is 35.1% (active); in experiment [2], 79.8%; in experiment [3] it was 83.7%.

As to `CC(C)Nc1ncnc2ccc(Br)cc12`, the inhibition in experiment [1] was 24.8% (active); in experiment [2], 118%; in experiment [3], 104%.

As for `COc1ccc(-c2cc(=O)oc3c(C)c(OC(=O)c4cccs4)ccc23)cc1`, the results for the inhibition in experiment [1], in experiment [2] and in experiment [3] were 32.9% (active), 66.8% and 93%, respectively.

With `Cc1[nH]nc2nc(SCC(=O)NCCC3=CCCCC3)n(-c3ccc(Br)cc3)c(=N)c12`, the results for the inhibition in experiment [1], in experiment [2] and in experiment [3] were 31.1% (active), 100% and 111%, respectively. In addition, the activity was determined as 58.5% in experiment [4] and 88.4% in experiment [5].

Take `CCOc1ccc(-n2c(C)c(C(C)=O)c3cc(O)ccc32)cc1`: the inhibition was 31.2% (active) in experiment [1], 90% in experiment [2] and 88.2% in experiment [3].

Turning to `COc1ccc(-c2cncnc2-c2ccc(OC)cc2O)cc1`, the values for the inhibition in experiment [1], in experiment [2] and in experiment [3] were 27.2% (active), 101% and 93.5%, respectively.

Regarding `Cn1c(=O)c2c(nc(Oc3ccc4ccccc4c3)n2C)n(C)c1=O`, the figures for the inhibition in experiment [1], in experiment [2] and in experiment [3] were 33.6% (active), 93.3% and 81.7%, respectively.

For the compound `CC(C)CN=C(NS(=O)(=O)c1ccccc1)C(Cl)(Cl)Cl`, the inhibition is 35.9% (active) in experiment [1], 102% in experiment [2] and 112% in experiment [3].

Regarding `CCOc1cc(Br)c(Br)c(C=Nc2ccc(NC(C)=O)cc2)c1O`, the inhibition was 33.1% (active) in experiment [1], 105% in experiment [2] and 115% in experiment [3].

On to `Nc1ncnc(NCc2ccc(F)cc2)c1[N+](=O)[O-]`, for which the inhibition was 27% (active) in experiment [1], 99% in experiment [2] and 98.9% in experiment [3].

In the case of `Cc1cc(N2CCOCC2)c2c(N)c(Br)cc(C)c2n1`, the inhibition in experiment [1] was 35.4% (active); in experiment [2] it was 118%; in experiment [3], 97.8%.

On to `CCC(C)Oc1cc(-c2ccnc(Nc3cccc(Cl)c3)n2)ccn1` (configuration not stated), for which the inhibition in experiment [1] was 25.4% (active); in experiment [2] it was 102%; in experiment [3] it was 117%.

`COc1cc2cncc(Cc3ccc(Cl)cc3)c2cc1OC`: the inhibition in experiment [1] was 26.2% (active); in experiment [2] it was 104%; in experiment [3] it was 109%.

For `CCCN(CCC)c1ncnc2nc[nH]c12`, the inhibition is 34.6% (active) in experiment [1], 109% in experiment [2] and 108% in experiment [3].

As to `CCOC(=O)Nc1ccc2c(c1)N(C(=O)CCN(CC)CC)c1ccccc1S2=O` (configuration not stated), the figures for the inhibition in experiment [1], in experiment [2] and in experiment [3] were 29.9% (active), 102% and 107%, respectively.

`FC(F)(F)c1nnc2c(Sc3ccc(Cl)cc3)nc3ccccc3n12`: the figures for the inhibition in experiment [1], in experiment [2] and in experiment [3] were 31.6% (active), 98% and 109%, respectively.

`COC1(OC)C=CC(=O)C=C1NC(=O)c1ccccc1OC(C)=O`: the inhibition in experiment [1] is 35.6% (active); in experiment [2], 101%; in experiment [3], 113%.

Take `C=C(C)COc1ccc(-c2[nH]ncc2-c2ccc(OC)cc2)c(O)c1`: the results for the inhibition in experiment [1], in experiment [2] and in experiment [3] were 28.9% (active), 114% and 105%, respectively.

As to `Cc1cccc(CNc2ncnc3ccc(-c4ccoc4)cc23)c1`, the inhibition in experiment [1] is 23.8% (active); in experiment [2], 114%; in experiment [3], 106%.

As to `CCn1c(Oc2ccccc2F)nc2c1c(=O)n(C)c(=O)n2C`, the inhibition is 23.1% (active) in experiment [1], 113% in experiment [2] and 96.5% in experiment [3].

As to `COc1cccc(-c2nnc3sc(C4CCCCC4)nn23)c1`, the inhibition is 25% (active) in experiment [1], 111% in experiment [2] and 104% in experiment [3].

Turning to `COc1ccc2[nH]c3c(c2c1)CC(C)NC3=O` (configuration not stated), the inhibition in experiment [1] is 33.6% (active); in experiment [2], 103%; in experiment [3] it was 112%.

Regarding `CCN1CCN(Cc2ccc(NC(=O)c3ccc(C)c(NC(=O)C(=O)c4c[nH]c5ccccc45)c3)cc2C(F)(F)F)CC1`, the inhibition in experiment [1] is 30.8% (active); in experiment [2] it was 103%; in experiment [3], 112%.

With `Cc1nc2sc(C(N)=O)c(N)c2c(C)c1CC(=O)c1ccccc1`, the inhibition in experiment [1] was 31.4% (active); in experiment [2], 101%; in experiment [3], 80.3%.

With `c1cc2[nH]snc2c2nc(C3CC3)nc12`, the inhibition is 26.4% (active) in experiment [1], 101% in experiment [2] and 118% in experiment [3].

Turning to `CCN(CC)S(=O)(=O)c1ccc(NC(=O)Nc2cccc(C(F)(F)F)c2)cc1`, the inhibition in experiment [1] was 35.2% (active); in experiment [2], 114%; in experiment [3], 99.2%. Moreover, the activity was found to be 82.6% in experiment [4] and 71.3% in experiment [5].

As to `O=C(Nc1cccc2[nH]ncc12)c1ccc(F)cc1`, the inhibition was 25% (active) in experiment [1], 102% in experiment [2] and 95.5% in experiment [3].

Regarding `COc1ccc(-c2cn[nH]c2-c2ccc(O)cc2O)cc1`, the inhibition in experiment [1] was 25.3% (active); in experiment [2] it was 104%; in experiment [3], 112%.

With `CCCCCc1ccc(OCCCC[n+]2ccccc2)c(CCCCC)c1`, the inhibition in experiment [1] was 24.6% (active). In addition, the activity came to 24.6% in experiment [4] and 56.7% in experiment [5].

For `CCCCCN=C(N)N/N=C/c1c[nH]c2ccc(OC)cc12`, the inhibition in experiment [1] was 30.4% (active). For the same compound, the results for the activity in experiment [4] and in experiment [5] were 96.9% and 98%, respectively.
